About 83,000 compounds went through this panel and 20% of them were active in at least one assay; those are over-represented in the sample as a whole.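 Compound tested at a single concentration for 48 hours in 96-well plates; a percent growth value below 10 was scored as active.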 Values without a mark were called inactive. Active and inactive are the calls of the source.

The assay has as its system DU-145 prostate. In words: NCI-60 one-dose screen, 48 h (100 = growth as untreated, 0 = no growth, -100 = all killed). The conditions noted are these: 10 µM unless noted.
`C=C1C(=O)O[C@H]2[C@H]1CC/C(COC(=O)NCc1ccc(Cn3c(=O)sn(CCCC)c3=O)cc1)=C\CC[C@@]1(C)O[C@@H]21`: the growth is 20.2%.

As to `O=C(Nc1ncc(Cc2ccccc2)s1)c1cc(-c2ccccc2)nc2ccccc12`, the growth was 110%.

Regarding `CC(=O)Oc1ccccc1C(=O)N(Cc1ccc2c(Cl)cc(Cl)c(O)c2n1)c1ccccc1`, the growth was 50.1%.

As for `O=C(Nc1ccccc1)Nc1ccccc1CNc1nc(Nc2ccc(OCCN3CCCC3)cc2)ncc1Cl`, the growth is 88%.

On to `C#Cc1ccc(NC(=O)Cc2ccc(/C=C/C(=O)c3nccn3C)cc2)cc1`, for which the growth was 12.6%.

Take `O=C(O)c1nn(-c2ccc(Cl)cc2)nc1N1CCCC1`: the growth is 91.3%.

Take `CCc1ccc(Cc2cnc(NC(=O)c3cc(C)oc3C)s2)cc1`: the growth is 60.2%.

In the case of `O=C(NCCN1CCOCC1)c1cncnc1Nc1ccc2c(ccn2Cc2ccccn2)c1`, the growth was 110%.

As for `CC/C(=C(/c1ccc(Cl)cc1)c1ccc(OCCN2CCCCCC2)cc1)c1ccccc1`, the growth is 97.2%.

On to `CC(=O)OCC(=O)O[C@@H]1C[C@]2(C(C)C)O[C@@]1(C)[C@@H]1CC[C@@H](C)[C@H]1[C@@H]2OC(=O)/C=C/c1ccccc1`, for which the growth is 101%.

`COc1ccc(C(=O)/C=C/c2ccc(C)cc2)cc1S(N)(=O)=O`: the growth was 47.3%.

Regarding `Cc1ccc(Nc2oc(-c3ccccc3)nc2[P+](c2ccccc2)(c2ccccc2)c2ccccc2)cc1`, the growth was -19.4% (active).

As for `COc1ccc(N/N=C/c2ccc3c(c2)Sc2ccccc2N3C)cc1`, the growth is 58.7%.

In the case of `COc1ccc(N2C(=O)/C(=C/C(Cl)=C/c3ccc([N+](=O)[O-])cc3)SC2=S)cc1`, the growth is 5.02% (active).

For the molecule `COc1ccc(C2=C/C(=C\c3ccccc3O)C(=O)N2Cc2ccccc2)cc1`, the growth was 96.2%.

In the case of `COC(=O)[C@H]1Cc2c([nH]c3ccccc23)[C@H](c2ccc3c(c2)OCO3)N1`, the growth was 101%.

On to `O=C(Nc1ncc(Cc2ccccc2)s1)c1ccc2c(c1)OCCO2`, for which the growth is 15.2%.

`CC(=O)CC(=O)c1ccccc1.[Cu+2]`: the growth is 98.4%.

For `COC1CC(O)C2=C(CC3C(/C(C)=C\CC=C(C)C)CCC3(C)O2)C1=O` (configuration not stated), the growth is 101%.

With `Nc1c(C(=O)c2ccc(Cl)cc2)sc(Nc2ccccc2)c1-c1nc2ccccc2s1`, the growth was 25.5%.

Regarding `C=CC(=O)Nc1ccc2ncnc(Nc3cccc(NS(=O)(=O)CCC)c3Cl)c2c1`, the growth was 37.8%.

As to `CCN1C(=O)N(CC)C2C1NC(=S)N2/N=C/C=C/c1ccccc1` (configuration not stated), the growth is 7.35% (active).

For `Oc1cccc2c1NCCC2`, the growth was 34.8%.

Turning to `CCOC(=O)c1cnc2sc(-c3ccc(OC)cc3)nc2c1Cl`, the growth was 96.3%.

With `Cc1ccc2nc(/C=C/c3ccc(N(C)C)cc3)cc(C)c2c1`, the growth is 47.2%.

For `C=CCOC(=O)C1=C(C)N(CC)C(=O)N(CC)C1c1c(Cl)n(C)c2ccccc12` (configuration not stated), the growth is 99.4%.

For the molecule `C=C(C)[C@@H]1CC[C@]2(COC(=O)c3cccnc3)CC[C@]3(C)[C@H](CC[C@@H]4[C@@]5(C)CCCN(C(=O)c6cccnc6)C(C)(C)[C@@H]5CC[C@]43C)[C@@H]12`, the growth is 44%.

In the case of `COc1ccc(C2=NN3C(C2)c2cc(Br)ccc2OC3c2ccncc2)cc1` (configuration not stated), the growth was 96.4%.

For `C=CC(=O)NCc1cccc(Nc2ncc(Br)c(NCCCNC(=O)C3CCC3)n2)c1`, the growth was 9.47% (active).

In the case of `O=C(O)/C=C/c1cn(-c2ccccc2)nc1-c1ccc(F)cc1`, the growth is 115%.

Regarding `CCNCCNc1c(C)c(-c2ccc(C(F)(F)F)cc2)c(C#N)c2nc3ccccc3n12`, the growth is 99.1%.

On to `O=C1CCc2c(sc3[nH]c(=S)n(-c4cc(C(F)(F)F)cc(C(F)(F)F)c4)c(=O)c23)C1`, for which the growth is 25.2%.

`COc1cc2cc(Oc3ccc(NC(=O)Nc4ccc(F)c(C(F)(F)F)c4)cc3)c(C)nc2cc1OCCN1CCCCC1`: the growth was -24.2% (active).

Consider `Cc1ccc2c(c1)CC(O)CC1C(=O)N(CCO)CC(=O)N21` (configuration not stated), for which the growth was 111%.

With `CC(C)(C)CC(C)(C)Nc1c(-c2c(O)c3ccccc3oc2=O)nc2sccn12`, the growth was 113%.

In the case of `O=C1NC(=O)C(=Cc2cc(-c3ccc(Cl)cc3)n(-c3ccccc3)n2)C(=O)N1`, the growth is 105%.

As for `CCOC(=O)c1c2c(n3ccc(NC(=O)CCN4CCCC4)cc13)C(=O)c1ncccc1C2=O`, the growth was -89.3% (active).
